Experimental findings from PubChem BioAssay (NCI) are described below.

Experiment [1] in a line: NCI Yeast Anticancer Drug Screen. Data for the rad50 strain (AID 155).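 Note: 0% = growth of vehicle-only cultures of the same strain.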 To be noted: S. cerevisiae rad50 strain growth inhibition; at 50.0 µM; hits give high values. An outline of the steps:
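Compounds were tested on a yeast strain with an engineered DNA damage repair alteration; the reported value is growth inhibition normalised to vehicle treatment.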

Experiment [2] is described as follows: NCI Yeast Anticancer Drug Screen. Data for the mec2-1 strain (AID 157). As to conditions: S. cerevisiae mec2-1 strain, at 50.0 µM, hits give high values. A digest of the protocol: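 Yeast mec2-1 mutant treated with compound. Readout: growth inhibition vs vehicle controls.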
Experiment [3] in a line: NCI Yeast Anticancer Drug Screen. Data for the sgs1 mgt1 strain (AID 161).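 Note: 0% = growth of cultures given vehicle only.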 As to conditions: S. cerevisiae sgs1 mgt1 strain, at 50.0 µM, hits give high values. A digest of the protocol: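 Read-out: growth inhibition vs vehicle controls. Cells: mutant yeast strain deficient in DNA damage repair.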
The nature of experiment [4]: NCI Yeast Anticancer Drug Screen. Data for the cln2 rad14 strain (AID 165).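 Note: 0% = growth equal to vehicle treated cultures.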 To be noted: S. cerevisiae cln2 rad14 strain, at 50.0 µM, hits give high values. An outline of the steps: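 cln2 rad14 yeast strain; compound exposure; growth inhibition read vs vehicle controls.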
Experiment [5] can be described thus: NCI Yeast Anticancer Drug Screen. Data for the bub3 strain (AID 167). As to conditions: S. cerevisiae bub3 mutant strain, at 50.0 µM, hits give high values. An outline of the steps: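 Growth of a checkpoint-deficient yeast mutant is measured after compound exposure. Values represent inhibition relative to vehicle.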
Experiment [6] is described as follows: NCI Yeast Anticancer Drug Screen. Data for the mlh1 rad18 strain (AID 175). As to conditions: S. cerevisiae mlh1 rad18 strain growth inhibition; at 50.0 µM; hits give high values. An outline of the steps:
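Yeast w/ defined DNA-repair lesions; compound exposure; growth vs vehicle controls → % inhibition.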

This is part of a sample that, as a whole, favours compounds with a hit. Of some 79,000 tested, about 15% had one in any assay. Values without a mark were called inactive. Calls of active or inactive are those of the source. Cut-off read from the data, not from the text of the source: active = growth inhibition above about 70%; inactive = the rest.

Regarding `O=C1CSC(c2cccs2)N1c1nncs1` (stereo not drawn), the growth inhibition in experiment [1] is 27.4%; in experiment [2], -14.8%; in experiment [3] it was 19.3%; in experiment [4] it was 14.6%; in experiment [5] it was 11.6%; in experiment [6], 21.6%.

Regarding `O=C(c1ccccc1)N1C(c2ccccc2)C1(c1ccccc1)C1(c2ccccc2)SCCCS1` (stereo not drawn), the growth inhibition in experiment [1] was -17.6%; in experiment [2] it was 14.7%; in experiment [3], -13.4%; in experiment [4], -61.6%; in experiment [5] it was -0.1%; in experiment [6] it was -1.25%.

For the compound `O=C1C(c2ccccc2)=C2c3ccccc3-c3ccccc3C2(O)C1c1ccccc1` (stereo not drawn), the growth inhibition in experiment [1] is 91.8% (active); in experiment [2], 94.8% (active); in experiment [3], 94.4% (active); in experiment [4] it was 91.5% (active); in experiment [5], 90.9% (active); in experiment [6], 94.2% (active).

Regarding `CCCN(CCC)C(=O)c1c(Cl)c2cccnc2n2c(C)cnc12`, the growth inhibition is 5.35% in experiment [1]; 19.7% in experiment [2]; 26.6% in experiment [3]; 18.7% in experiment [4]; 15.1% in experiment [5]; 31.3% in experiment [6].

For `O=C(C(Cl)=C(N1CCOCC1)N1CCOCC1)C(Cl)Cl`, the growth inhibition in experiment [1] was -37.9%; in experiment [2], -18.4%; in experiment [3] it was -57.5%; in experiment [4], -15.8%; in experiment [5], -32.9%; in experiment [6], -34.6%.

Regarding `COc1c(O)cc2oc(-c3ccc(O)cc3)cc(=O)c2c1O`, the growth inhibition was 11% in experiment [1]; -5.7% in experiment [2]; 29.8% in experiment [3]; 10.8% in experiment [4]; 16.2% in experiment [5]; -0.05% in experiment [6].

As to `CCCC(=O)OC1CCCC1`, the growth inhibition in experiment [1] is 27.9%; in experiment [2] it was 27.8%; in experiment [3], 20.4%; in experiment [4], 24.1%; in experiment [5], 21.8%; in experiment [6], 28.7%.

As to `O=C(O)CC(=O)CC(=O)c1ccccc1`, the growth inhibition is -14.8% in experiment [1]; -18.5% in experiment [2]; -23.4% in experiment [3]; -30.7% in experiment [4]; -2.1% in experiment [5]; -7.4% in experiment [6].

`O=c1oc2ccccc2c(O)c1Oc1ccccc1`: the growth inhibition was -7.35% in experiment [1]; 3.5% in experiment [2]; -15.3% in experiment [3]; -10.7% in experiment [4]; -12.5% in experiment [5]; -1.05% in experiment [6].

Take `CCOC(C)OCCCI` (stereo not drawn): the growth inhibition in experiment [1] is -25.8%; in experiment [2] it was -21.3%; in experiment [3] it was 3.5%; in experiment [4] it was -9.7%; in experiment [5], -13.3%; in experiment [6], 13.2%.

On to `CC(=O)N1N=C(c2ccc(OCC(O)CN3CCN(CC(O)COc4ccc(C5=NN(C(C)=O)C(c6ccccc6)C5)cc4)CC3)cc2)CC1c1ccccc1` (stereo not drawn), for which the growth inhibition in experiment [1] was -30.6%; in experiment [2], -25.9%; in experiment [3], -8.85%; in experiment [4] it was -30.4%; in experiment [5], -25.9%; in experiment [6], -3.8%.

Regarding `CCCCN1C(=O)c2cc(=O)[nH]c(O)c2C1C` (stereo not drawn), the growth inhibition in experiment [1] was -19.4%; in experiment [2], 6.35%; in experiment [3] it was -25.9%; in experiment [4], -0.55%; in experiment [5], -27.1%; in experiment [6] it was 3.25%.

With `COC1OC(COS(=O)(=O)c2ccc(C)cc2)C(OS(=O)(=O)c2ccc(C)cc2)C1OCc1ccccc1` (stereo not drawn), the growth inhibition is -2.35% in experiment [1]; 2.85% in experiment [2]; 3.9% in experiment [3]; -15.7% in experiment [4]; -0.65% in experiment [5]; -1.4% in experiment [6].

For the compound `CCC(C)(C)c1ccc(OCCOC(C)=O)cc1`, the growth inhibition in experiment [1] was 3.1%; in experiment [2], -11.8%; in experiment [3], 26.1%; in experiment [4], -13.7%; in experiment [5], 18.7%; in experiment [6], 23.1%.

As to `OCC(O)C(O)C(O)C(O)CNC(CO)(CO)CO` (stereo not drawn), the growth inhibition in experiment [1] was 9.9%; in experiment [2], 13.3%; in experiment [3], 18.6%; in experiment [4], -1.45%; in experiment [5], 16.6%; in experiment [6] it was 27.5%.

Take `O=[N+]([O-])c1ccc2[nH]c(-c3ccccc3)cc2c1`: the growth inhibition in experiment [1] is 5.2%; in experiment [2], 10.8%; in experiment [3] it was -3.6%; in experiment [4], 7.3%; in experiment [5], -2.2%; in experiment [6], 18.9%.

Turning to `Cc1ccc(CNC(=O)NC(C)(C)C)cc1`, the growth inhibition in experiment [1] was -3.05%; in experiment [2], -8.45%; in experiment [3], -2.65%; in experiment [4] it was -50.2%; in experiment [5] it was 1.85%; in experiment [6], 0.1%.

As to `CC(C)CCC(C)(C)COC(=O)c1ccc([N+](=O)[O-])cc1` (tested in a mixture with another compound), the growth inhibition in experiment [1] is 36.5%; in experiment [2], 15.1%; in experiment [3], 43.4%; in experiment [4], -2.25%; in experiment [5], 2.15%; in experiment [6], 29.3%.

In the case of `CC(=O)OC1CCC2(C)C(=CCC3C2CCC2(C)C(/C(C)=N/NC(N)=S)=CCC32)C1` (stereo not drawn), the growth inhibition is 58.8% in experiment [1]; 55.4% in experiment [2]; 67.6% in experiment [3]; 49.6% in experiment [4]; 37.7% in experiment [5]; 54.1% in experiment [6].

`O=c1nc(Nc2ccccc2)ccn1C1OC(CO)C(O)C1O` (stereo not drawn): the growth inhibition in experiment [1] is -7.95%; in experiment [2], 0.25%; in experiment [3], 0.2%; in experiment [4], 12%; in experiment [5] it was 7.55%; in experiment [6], 5.85%.

As for `CC(C)NC(N)=O`, the growth inhibition in experiment [1] is 29.8%; in experiment [2], 16%; in experiment [3], 26.4%; in experiment [4] it was 19.1%; in experiment [5], 2.35%; in experiment [6] it was 16.4%.

Take `CN(C)C(=O)Sc1ccc([N+](=O)[O-])cc1`: the growth inhibition in experiment [1] is 4.75%; in experiment [2], -12.8%; in experiment [3], -14.6%; in experiment [4] it was -45.5%; in experiment [5], 4.6%; in experiment [6] it was -19.8%.

As to `C/C=C/C(=O)OCCC(C)OC(=O)/C=C/C` (stereo not drawn), the growth inhibition in experiment [1] was 26.1%; in experiment [2] it was -30.4%; in experiment [3] it was 19.4%; in experiment [4] it was 17.4%; in experiment [5] it was 15.9%; in experiment [6], 5.25%.

Turning to `CCOC(=O)c1nc2ccccc2nc1NCc1ccc(OC)c(OC)c1`, the growth inhibition in experiment [1] was 0.65%; in experiment [2] it was 13.1%; in experiment [3] it was -7.75%; in experiment [4], 19.7%; in experiment [5], -0.05%; in experiment [6] it was -11.4%.

`N#CSCc1ccc(CSC#N)c(Br)c1`: the growth inhibition in experiment [1] is 20.2%; in experiment [2], 14.9%; in experiment [3], 7.85%; in experiment [4], 18.6%; in experiment [5] it was 10.4%; in experiment [6] it was 43.4%.

With `O=C1NC2C1C1c3ccccc3C2C12CC2` (stereo not drawn), the growth inhibition in experiment [1] is -11.1%; in experiment [2] it was -7.95%; in experiment [3], -13.6%; in experiment [4] it was -11.8%; in experiment [5], 13.1%; in experiment [6], -1.85%.

Consider `CCCCCCCCCCCCCCCC(O)S(=O)(=O)O` (stereo not drawn), for which the growth inhibition in experiment [1] was -27.2%; in experiment [2], -24.9%; in experiment [3], -10.1%; in experiment [4], 0.55%; in experiment [5] it was -29.4%; in experiment [6], -23.9%.

Consider `CCOC(=O)C1(N)CC1`, for which the growth inhibition is 4.65% in experiment [1]; 7.1% in experiment [2]; 2.8% in experiment [3]; -10% in experiment [4]; -11.4% in experiment [5]; 17.2% in experiment [6].

Consider `CCOC(=O)c1ccc(N=C(N)N)cc1`, for which the growth inhibition is 23% in experiment [1]; 9.85% in experiment [2]; 19.8% in experiment [3]; 11% in experiment [4]; 17.2% in experiment [5]; 19.6% in experiment [6].

In the case of `O=C1OCC(O)=C1C(c1ccc(Cl)cc1)c1cc2c(cc1O)OCO2` (stereo not drawn), the growth inhibition in experiment [1] was -19.9%; in experiment [2], -16.7%; in experiment [3] it was -28.1%; in experiment [4], -16.3%; in experiment [5], 0.05%; in experiment [6] it was -37.5%.

On to `O=C1NC(c2ccccc2)(c2ccccc2)C(=O)N1CCCCCCN1C(=O)NC(c2ccccc2)(c2ccccc2)C1=O`, for which the growth inhibition is 8.35% in experiment [1]; 3.45% in experiment [2]; 4% in experiment [3]; 0.25% in experiment [4]; -7.15% in experiment [5]; 18.2% in experiment [6].

On to `CN=C1N[N+]2=CCCCC2S1` (stereo not drawn), for which the growth inhibition was 17.8% in experiment [1]; 3.35% in experiment [2]; 19.7% in experiment [3]; 0.75% in experiment [4]; 2.4% in experiment [5]; 13.3% in experiment [6].

`CCOC(=O)Cc1cccnc1N`: the growth inhibition in experiment [1] was -3.15%; in experiment [2], -9.45%; in experiment [3], -19.9%; in experiment [4], -3.9%; in experiment [5], 1%; in experiment [6], -2.25%.

Consider `CC(C)SC(CC(O)C(O)COC(=O)c1ccccc1)SC(C)C` (stereo not drawn), for which the growth inhibition in experiment [1] was -8.05%; in experiment [2], -0.15%; in experiment [3], 6.15%; in experiment [4] it was -8.35%; in experiment [5] it was -4.7%; in experiment [6] it was 17.8%.

For `O=C(O)CNC(=O)CNC(=O)C(CCC(=O)OCc1ccccc1)NC(=O)OCc1ccccc1` (stereo not drawn), the growth inhibition in experiment [1] is 27.2%; in experiment [2] it was 12.3%; in experiment [3] it was 14.4%; in experiment [4] it was 9.3%; in experiment [5], 6.2%; in experiment [6], 15.2%.

In the case of `CC1(C)OC(=O)CC2(C)OC12` (stereo not drawn), the growth inhibition was -8% in experiment [1]; -52.3% in experiment [2]; -11.2% in experiment [3]; -16.4% in experiment [4]; -5.9% in experiment [5]; -19.2% in experiment [6].

Consider `CC1CC(=O)Nc2ncccc2N1` (stereo not drawn), for which the growth inhibition was 5.75% in experiment [1]; -4.2% in experiment [2]; 4.2% in experiment [3]; -28.6% in experiment [4]; 8.05% in experiment [5]; -9.45% in experiment [6].

As to `CC(=O)CC(=O)NCCN(C)C`, the growth inhibition in experiment [1] was -23.6%; in experiment [2] it was -43%; in experiment [3] it was -11.2%; in experiment [4] it was 5.95%; in experiment [5], -9.3%; in experiment [6], -6.65%.
